Hits are enriched below; roughly 3.4% of the tested compounds scored in any of these assays.
FBW7 activator – FBW7 E3 ligase activators, primary screen, biochemical, AlphaScreen, human. F-box/WD repeat-containing protein 7 (Homo sapiens), Q969H0. AlphaScreen FBW7–phospho-cyclin E peptide binding, activator screen. normalized activity (activation), % at 26.1 µM. 0.13% of 650,000 active. AID 1259310, 2017; in the data active = normalized activity above about 1.9%;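 also: purified mutant Fbw7 with reduced substrate affinity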
MITF inh – MITF inhibitors, primary screen, biochemical, AlphaScreen, human; Microphthalmia-associated transcription factor (Homo sapiens), O75030; AlphaScreen MITF homodimerization, bead proximity signal; inhibition, % at 2.6 µM; 0.91% of 650,000 active; in the data active = inhibition above about 50%;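 also: 0% = vehicle wells with protein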
TEAD-YAP inh – TEAD-YAP interaction inhibition, primary screen, TEAD-YAP interaction inhibitor project, luminescence, HEK-TIYL cells | TEAD-Gal4/YAP UAS-luciferase luminescence | inhibition, % at 9.12 µM | 1.4% of 640,000 active; in the data active = inhibition above about 32%;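 also: 0% = median of test compound wells and 100% = reference inhibitor wells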
GPR151 ag – activators of human GPR151, primary screen, cell-based, PathHunter beta-arrestin, luminescence; activation, % at 11.2 µM; 1% of 650,000 active; PathHunter beta-arrestin GPR151 cells; in the data active = activation above about 4.9%;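 also: 0% = median of compound wells and 100% = cells with positive control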
Target sequence (Q8TDV0 whole entry, looked up): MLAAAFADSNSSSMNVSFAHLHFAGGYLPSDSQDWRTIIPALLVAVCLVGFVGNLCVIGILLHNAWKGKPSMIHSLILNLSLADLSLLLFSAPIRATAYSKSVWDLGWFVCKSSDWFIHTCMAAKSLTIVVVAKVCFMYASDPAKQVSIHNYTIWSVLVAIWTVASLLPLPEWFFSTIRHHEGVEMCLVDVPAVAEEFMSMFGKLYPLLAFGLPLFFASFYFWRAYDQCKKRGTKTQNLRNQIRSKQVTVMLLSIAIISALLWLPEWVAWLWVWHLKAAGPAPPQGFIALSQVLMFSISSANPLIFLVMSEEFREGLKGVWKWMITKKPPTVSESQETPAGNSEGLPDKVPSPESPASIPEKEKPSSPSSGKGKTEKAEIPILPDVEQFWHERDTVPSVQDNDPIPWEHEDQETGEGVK
GPR151 confirm – GPR151 activators, triplicate retest, confirmation, cell-based, PathHunter beta-arrestin, luminescence. shares compounds with GPR151 ag. GPR151 PathHunter beta-arrestin cells, 90 min; % of EA-reagent control over plate median. activation, % at 11.2 µM. 6,700 tested, under 10 active;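 active = mean percent activation across replicates above the confirmation screen cutoff of 4.91%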
GPR119 counter – GPR119 activators in beta-arrestin cells, counter-screen for GPR151 activator project, cell-based, PathHunter beta-arrestin, luminescence, triplicate; 90 min; 0 = compound-well median, 100 = enzyme-acceptor control; shares compounds with GPR151 ag; activation, % at 11.2 µM; 0.3% of 6,700 active;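 active = mean percent activation in the counterscreen above 29.09%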;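 also: counterscreen on off-target GPR119 to flag nonselective hits from the GPR151 activator screen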
* hit, by the source's call; ! = not active in a repeat.

`CCN(CC)c1nc(C)c([N+](=O)[O-])c(C)c1C(N)=O` gave FBW7 activator 0, MITF inh -16, TEAD-YAP inh -12, GPR151 ag 6.5*, GPR151 confirm 0 and GPR119 counter 2.
For Cc1ccc(SC2CC(=O)N(c3ccccc3)C2=O)cc1 (stereo unspecified) the results were FBW7 activator 0, MITF inh 5, TEAD-YAP inh 1, GPR151 ag 5.0*, GPR151 confirm -1 and GPR119 counter -12.
CC(C)(C)C#C/C=N/n1nnc(-c2ccccc2)n1 was read as FBW7 activator 0, MITF inh 8, TEAD-YAP inh -3, GPR151 ag 5.8*, GPR151 confirm -1 and GPR119 counter -4.
For CCCCNC(=O)CSc1nnc(NC(C)=O)s1 the results were FBW7 activator 0, MITF inh -3, TEAD-YAP inh 4, GPR151 ag 6.4*, GPR151 confirm 0 and GPR119 counter 1.
C=C1c2cc(OC)ccc2NC(=O)N1CC was read as FBW7 activator 0, MITF inh -7, TEAD-YAP inh 12, GPR151 ag 5.5*, GPR151 confirm -1 and GPR119 counter -16.
COc1ccc(-c2ccc(C(=O)N(C)C)c(N(C)C(C)=O)n2)cc1 was read as FBW7 activator 0, MITF inh 6, TEAD-YAP inh 5 and GPR151 ag 1.
For CCOC(=O)C1=C(O)/C(=C/c2ccc(OC)cc2)SC1=Nc1ccc(OC)cc1 the results were FBW7 activator 0, MITF inh 8, TEAD-YAP inh 0 and GPR151 ag 0.
COc1ccc(CNC(=O)COc2ncnc3c(Cl)cc(Cl)cc23)cc1 was read as FBW7 activator 0, MITF inh 10, TEAD-YAP inh 7, GPR151 ag 6.9*, GPR151 confirm 0 and GPR119 counter 10.
`O=C(NCc1nnc2n1CCN(C/C(Cl)=C/c1ccccc1)CC2)c1cccc(F)c1` gave FBW7 activator 0, MITF inh -4, TEAD-YAP inh 2, GPR151 ag 9.2*, GPR151 confirm 1 and GPR119 counter 14.
Nc1nc(-c2ccc(C(=O)NC3CC3)cc2)nc2c1ncn2C1CCCCC1 was read as FBW7 activator 0, MITF inh 6, TEAD-YAP inh -8, GPR151 ag 6.2*, GPR151 confirm 0 and GPR119 counter 3.
For COc1ccc(N=Cc2c(O)[nH]c(=S)[nH]c2=O)cc1OC the results were FBW7 activator 0, MITF inh -5, TEAD-YAP inh 2, GPR151 ag 7.2*, GPR151 confirm 0 and GPR119 counter 8.
COc1ccc(C(=O)Oc2ccc3c(c2)O/C(=C\c2ccncc2)C3=O)cc1OC was read as FBW7 activator 0, MITF inh -13, TEAD-YAP inh 8 and GPR151 ag 0.
`CCCCNC(=O)c1sc2nc(C)nc(N(C)c3ccc(C(C)C)cc3)c2c1C` gave FBW7 activator 0, MITF inh -8, TEAD-YAP inh -5 and GPR151 ag 5.
COc1cccc2cc(C(=O)NC(C)=O)c(=Nc3ccccc3)oc12 was read as FBW7 activator 0, MITF inh -3, TEAD-YAP inh -33 and GPR151 ag 3.
CCNC(=O)/C(=C\c1ccc(OC)cc1)NC(=O)c1ccc(Br)cc1 was read as FBW7 activator 0, MITF inh 11, TEAD-YAP inh 6, GPR151 ag 5.1*, GPR151 confirm 0 and GPR119 counter 3.
`Cc1ccc(Nc2nc(Cl)nc(Nc3ccc(C)cc3C)n2)c(C)c1` gave FBW7 activator 0, MITF inh 5, TEAD-YAP inh -1 and GPR151 ag 0.
`COc1ccc(CN2CCN(CCCc3ccccc3)C(CCO)C2)c(OC)c1` (stereo unspecified) gave FBW7 activator 0, MITF inh -17, TEAD-YAP inh 6, GPR151 ag 5.0*, GPR151 confirm 1 and GPR119 counter 5.
